Source: PubChem BioAssay (NCI)
Compounds without any hit were thinned out: in the full panel of roughly 83,000, 20% have a hit.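 The test compound was applied at a single concentration to cells in 96-well plates for 48 hours, and percent growth was recorded.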 Unmarked numbers belong to inactive results. Activity calls are given as the source filed them. The calls were made as follows: active = growth percent below 10; inactive = the rest.

Each compound was assayed on LOX IMVI melanoma (assay: NCI-60 one-dose screen, 48 h (100 = growth as untreated, 0 = no growth, -100 = all killed)). Settings: 10 µM unless noted.

| Compound | growth |
| --- | --- |
| COc1cc(C2CC(C3C(=O)N(C)C(=O)N(C)C3=O)=NN2C=O)cc(OC)c1OC (stereo not given) | 97.7% |
| C=C1CCC2C3(C)COC(c4ccccc4)OC3CCC2(C)C1C/C=C1/C(=O)OCC1OC(C)=O (stereo not given) | 12.3% |
| Clc1ccc(C2=NN(c3ccc(Cl)cc3)C(c3cccc(Nc4ccnc5cc(Cl)ccc45)c3)C2)cc1 (stereo not given) | 85.1% |
| CC(=O)N1N=C(c2ccc(Nc3nc(NCCO)nc(NCCO)n3)cc2)CC1c1ccc(Cl)cc1 (stereo not given) | 93.6% |
| O=C(c1ccccc1)c1ccc(Oc2ccc([N+](=O)[O-])cc2[N+](=O)[O-])cc1 | 5.97% (active) |
| O=C(C(=O)N1CCOCC1)c1cn(CCCn2cc(C(=O)C(=O)N3CCOCC3)c3ccccc32)c2ccccc12 | 104% |
| CC(C)CC1NC(=O)C(CCCN)NC(=O)C(C(C)C)NC(=O)C2CCCN2C(=O)C(Cc2ccccc2)NC(=O)C(CC(C)C)NC(=O)C(CCCN)NC(=O)C(C(C)C)NC(=O)C2CCCN2C(=O)C(Cc2ccccc2)NC1=O (stereo not given) | -86.7% (active) |
| Cc1csc(C#Cc2cncc(O)c2)n1 | 116% |
| COc1cc(/C=C/C(=O)C(C(=O)/C=C/c2ccc(OC(=O)CCNC34CC5CC(CC(C5)C3)C4)c(OC)c2)C(=O)CCNC23CC4CC(CC(C4)C2)C3)ccc1OC(=O)CCNC12CC3CC(CC(C3)C1)C2 (stereo not given) | -72.7% (active) |
| C/C=C(/C(=C/C)c1ccc(O)cc1)c1ccc(O)cc1 | 39.1% |
| COc1cc(/C=C/C(=O)CC(=O)/C=C/c2ccc(OC(=O)CCNC34CC5CC(CC(C5)C3)C4)c(OC)c2)ccc1OC(=O)CCNC12CC3CC(CC(C3)C1)C2 | 0.619% (active) |
| Oc1c(Cl)cc(Cl)c(Cl)c1Cc1c(O)c(Cl)cc(Cl)c1Cl | 26.2% |
| COc1cc(C2CC(c3ccc(C)cc3)=NN2C=O)ccc1OCCN(C)C (stereo not given) | 89.8% |
| NS(=O)(=O)c1cc(C2(O)NC(=O)c3ccccc32)ccc1Cl (stereo not given) | 98.8% |
| CCn1cnc(C[C@H](NC(=O)[C@H](CCCCNC(=O)Nc2cc(C(F)(F)F)cc(C(F)(F)F)c2)NC(=O)Nc2cc(C(F)(F)F)cc(C(F)(F)F)c2)C(=O)OC)c1 | -100% [100 µM] (active) |
| CS(=O)(=O)N1CCN(Cc2cc3nc(-c4cccc5[nH]ncc45)nc(N4CCOCC4)c3s2)CC1 (tested in a mixture with another compound) | 18.8% |
| CN(C)c1ccc(-c2nc3ncc(Br)cc3o2)cc1 | 98.4% |
| COc1ccc(-c2cc(-c3nnc(SCC(=O)Nc4ccc(C(C)=O)cc4)n3-c3ccccc3)c3ccccc3n2)cc1OC | 98.1% |
| Nc1nc(NC2CC2)c2ncn(C3C=CC(CO)C3)c2n1 (stereo not given) | 103% |
| C[C@]12CCC(=O)C=C1CC[C@H]1[C@@H]3C[C@@H](O)[C@](O)(C(=O)CO)[C@@]3(C)C[C@H](O)[C@@]12F | 96% |

| Compound | growth |
| --- | --- |
| NS(=O)(=O)c1cc2c(cc1Cl)NC=NS2(=O)=O | 99.6% |
| COc1cnc2c(c1)C(=O)c1c-2n(CCCn2ccnc2)c(=O)c2cc(F)ccc12 | -68.9% (active) |
| NC(=O)c1cc(Br)cc(Br)c1NS(=O)(=O)c1ccccc1 | 99.4% |
| CN(C)c1ccc(-n2nc3ccccc3n2)cc1 | 93.8% |
| CC1CN(C2CCCCC2)C(=O)NC1=O (stereo not given) | 101% |
| O=C1C=CC(=O)N1c1ccccc1N1C(=O)C=CC1=O | 97.2% |
| Cc1n(Cc2ccc3ccccc3c2)c2ccccc2[n+]1Cc1ccc2ccccc2c1 | -89% (active) |
| C[C@H]1O[C@@H](O[C@H]2[C@@H](O)C[C@H](O[C@H]3[C@@H](O)C[C@H](O[C@H]4CC[C@]5(C)C6C[C@@H](O)[C@]7(C)[C@@H](C8=CC(=O)OC8)CC[C@]7(O)C6CC[C@@H]5C4)O[C@@H]3C)O[C@@H]2C)C[C@H](O)[C@@H]1O (stereo not given in full) | -98.1% (active) |
| O=C(CNc1ccc2c(c1)C(=O)c1ccccc1C2=O)Nc1ccc2c(c1)C(=O)c1ccccc1C2=O | -91.7% (active) |
| Cc1sc2nc(N3CCCCC3)[nH]c(=O)c2c1C | 99% |
| NC(=NCCCCCCN=C(N)/N=C(\N)Nc1ccc(Cl)cc1)/N=C(\N)Nc1ccc(Cl)cc1 | 23.4% |
| COc1cc(NC(=O)NCc2ccco2)ccc1-c1ccc(NC(=O)NCc2ccco2)cc1OC | 45.4% |
| CSc1nc(Nc2ccc(S(=O)(=O)Nc3ccon3)cc2)c(C#N)c(-c2ccc(Cl)cc2)n1 | 62.3% |
| COP(=O)(OC)C(c1ccc(O)cc1)(c1ccc(O)cc1)c1ccc(O)cc1 | 103% |
| C=C1CCC2C(C)(COC(=O)CC)C(OC(=O)CC)CCC2(C)C1C/C=C1/C(=O)OCC1OC(=O)CC (stereo not given) | -99.1% (active) |
| Cc1cnc2nc(-c3ccc(N(C)C)cc3)cn2c1 | 106% |
| Cc1ccc2nc3c(n2c1)C(=O)C(=O)c1ccccc1-3 | -72% (active) |
| CC(C)=CCCC(C)c1ccc(C)c2c1OCN(CC1CCNCC1)C2 (stereo not given) | -70.5% (active) |
| CCOc1cc(/C=C/C(=O)C(C(=O)/C=C/c2ccc(OC(=O)CNc3nc4ccccc4[nH]3)c(OCC)c2)C(=O)CNc2nc3ccccc3[nH]2)ccc1OC(=O)CNc1nc2ccccc2[nH]1 | -98.5% (active) |
| COc1ccc(C(=O)/C=C/c2cccc(Nc3ccnc4cc(Cl)ccc34)c2)cc1 | 6.49% (active) |
